Test results from publication PMC5700166.

Tests used:
Experiment in all cases: protein-binding microarray (PBM); PBM: ~300 nM protein, 6 mM HEPES pH 7.8, 80 mM KCl, 0.5 mM EDTA, 0.5 mM EGTA, 6% glycerol, 35 ng/ul poly-dIdC, 1% milk, 1 h, room temperature; Ap Aiptasia and Nv Nematostella (sea anemones) / Co Capsaspora / Aq Amphimedon (sponge) / Dm Drosophila / Hu human; RHD is the Rel homology domain; high values mean tight binding
Conditions in all cases: dsDNA, one strand shown
GST-Ap-NF-kB RHD = molecular target: T1, GST-Ap-NF-kB RHD (Exaiptasia pallida (Aiptasia), UniProt A0A913YAJ5 2-422)
T1 sequence: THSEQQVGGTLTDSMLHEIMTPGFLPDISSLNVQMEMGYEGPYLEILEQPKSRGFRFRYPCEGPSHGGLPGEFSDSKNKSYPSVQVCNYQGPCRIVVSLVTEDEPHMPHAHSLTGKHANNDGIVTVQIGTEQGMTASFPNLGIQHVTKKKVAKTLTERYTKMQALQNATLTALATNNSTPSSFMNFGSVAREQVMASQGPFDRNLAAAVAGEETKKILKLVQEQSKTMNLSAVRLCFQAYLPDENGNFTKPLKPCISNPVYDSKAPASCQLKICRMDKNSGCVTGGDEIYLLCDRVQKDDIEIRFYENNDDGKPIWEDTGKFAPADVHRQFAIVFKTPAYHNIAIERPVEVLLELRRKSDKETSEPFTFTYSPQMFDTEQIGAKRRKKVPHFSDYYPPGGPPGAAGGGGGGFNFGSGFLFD

[1] = molecular target: T2, GST-Nv-NF-kB (Cys allele) (Nematostella vectensis, UniProt E5G601 2-411)
T2 sequence: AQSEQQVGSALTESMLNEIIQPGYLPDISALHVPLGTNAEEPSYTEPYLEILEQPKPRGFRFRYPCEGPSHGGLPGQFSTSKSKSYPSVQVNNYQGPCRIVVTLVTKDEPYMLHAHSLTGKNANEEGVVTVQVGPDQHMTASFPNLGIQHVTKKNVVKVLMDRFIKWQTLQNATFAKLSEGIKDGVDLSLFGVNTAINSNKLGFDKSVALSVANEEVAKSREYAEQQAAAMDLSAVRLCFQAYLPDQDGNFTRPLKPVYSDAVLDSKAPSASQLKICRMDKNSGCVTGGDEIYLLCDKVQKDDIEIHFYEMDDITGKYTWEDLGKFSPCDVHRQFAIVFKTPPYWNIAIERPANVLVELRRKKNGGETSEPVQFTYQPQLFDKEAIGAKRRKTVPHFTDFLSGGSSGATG

GST-Co-NF-kB = molecular target: T3, GST-Co-NF-kB (Capsaspora owczarzaki, UniProt F1ARL5 200-546)
T3 sequence: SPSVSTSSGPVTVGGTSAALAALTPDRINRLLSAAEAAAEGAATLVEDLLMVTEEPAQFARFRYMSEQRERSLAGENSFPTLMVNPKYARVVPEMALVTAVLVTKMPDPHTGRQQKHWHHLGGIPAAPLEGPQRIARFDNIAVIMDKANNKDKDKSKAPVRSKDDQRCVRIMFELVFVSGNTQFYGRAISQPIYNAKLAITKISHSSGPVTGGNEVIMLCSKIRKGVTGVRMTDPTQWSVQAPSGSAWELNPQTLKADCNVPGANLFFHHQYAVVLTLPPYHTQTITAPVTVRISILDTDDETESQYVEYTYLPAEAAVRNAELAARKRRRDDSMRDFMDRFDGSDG

GST-Dm-Relish = molecular target: T4, GST-Dm-Relish (Drosophila melanogaster, UniProt Q94527 99-473)
T4 sequence: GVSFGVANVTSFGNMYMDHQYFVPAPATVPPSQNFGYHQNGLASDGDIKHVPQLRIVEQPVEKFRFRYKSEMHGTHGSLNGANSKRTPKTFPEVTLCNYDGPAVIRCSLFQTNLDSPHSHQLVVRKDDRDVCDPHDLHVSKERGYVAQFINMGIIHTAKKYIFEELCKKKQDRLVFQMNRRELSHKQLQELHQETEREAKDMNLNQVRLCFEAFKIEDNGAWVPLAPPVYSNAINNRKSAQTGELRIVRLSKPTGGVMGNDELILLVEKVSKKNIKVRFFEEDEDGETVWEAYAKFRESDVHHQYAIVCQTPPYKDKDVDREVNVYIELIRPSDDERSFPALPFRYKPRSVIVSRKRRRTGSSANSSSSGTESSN

GST-Aq-NF-kB = molecular target: T5, GST-Aq-NF-kB (Amphimedon queenslandica, UniProt A9Y5G7 2-389)
T5 sequence: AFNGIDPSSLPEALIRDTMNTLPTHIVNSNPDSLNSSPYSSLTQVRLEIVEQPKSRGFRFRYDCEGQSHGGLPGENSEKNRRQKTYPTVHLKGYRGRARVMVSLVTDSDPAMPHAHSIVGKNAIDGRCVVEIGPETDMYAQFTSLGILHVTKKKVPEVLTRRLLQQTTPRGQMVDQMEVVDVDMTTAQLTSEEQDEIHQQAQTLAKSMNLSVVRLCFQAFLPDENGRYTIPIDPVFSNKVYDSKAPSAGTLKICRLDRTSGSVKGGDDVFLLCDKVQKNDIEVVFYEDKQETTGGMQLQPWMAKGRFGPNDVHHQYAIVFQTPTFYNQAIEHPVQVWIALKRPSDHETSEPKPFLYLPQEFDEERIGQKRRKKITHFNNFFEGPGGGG

Sequence	binding signal (GST-Ap-NF-kB RHD)	binding signal [1]	binding signal (GST-Co-NF-kB)	binding signal (GST-Dm-Relish)	binding signal (GST-Aq-NF-kB)
CCGATTAACATCAGGGGAAGGGATGATGTTAATCGGGTCTTGATTCGCTTGACGCTGCTG	4.77 z-score	4.77 z-score	3.96 z-score	1.68 z-score	3.89 z-score
CCGATTAACATCACTGGGAATTCTGATGTTAATCGGGTCTTGATTCGCTTGACGCTGCTG	3.23 z-score	3.49 z-score	3.79 z-score	3.32 z-score	2.67 z-score
CCGATTAACATCACCCCAGCCCCTGATGTTAATCGGGTCTTGATTCGCTTGACGCTGCTG	3.28 z-score	1.93 z-score	2.88 z-score	2.39 z-score	2.91 z-score
CCGATTAACATCAGGCCATCCCCTGATGTTAATCGGGTCTTGATTCGCTTGACGCTGCTG	3.87 z-score	4.02 z-score	1.22 z-score	7.89 z-score	5.6 z-score
CCGATTAACATCAGGACTACCCCTGATGTTAATCGGGTCTTGATTCGCTTGACGCTGCTG	3.7 z-score	3.48 z-score	1.83 z-score	2.36 z-score	6.48 z-score
CCGATTAACATCAGGGAGATACCTGATGTTAATCGGGTCTTGATTCGCTTGACGCTGCTG	4 z-score	4.81 z-score	1.64 z-score	4.25 z-score	7.69 z-score
CCGATTAACATCAGGCCTCCCCCTGATGTTAATCGGGTCTTGATTCGCTTGACGCTGCTG	4.86 z-score	4.22 z-score	4.14 z-score	6 z-score	6.6 z-score
CCGATTAACATCATCTCCCCCCATGATGTTAATCGGGTCTTGATTCGCTTGACGCTGCTG	4.75 z-score	2.53 z-score	8 z-score	2.29 z-score	4.57 z-score
CCGATTAACATCAGGGGGGGTCATGATGTTAATCGGGTCTTGATTCGCTTGACGCTGCTG	3.99 z-score	2.96 z-score	3.31 z-score	3.85 z-score	3.54 z-score
CCGATTAACATCAGGGGGTTAACTGATGTTAATCGGGTCTTGATTCGCTTGACGCTGCTG	5.36 z-score	3.73 z-score	2.64 z-score	8.09 z-score	5.06 z-score
CCGATTAACATCAGGGGATCCCATGATGTTAATCGGGTCTTGATTCGCTTGACGCTGCTG	7.15 z-score	5.1 z-score	2.81 z-score	10 z-score	4.95 z-score
CCGATTAACATCAAAAACACCCCTGATGTTAATCGGGTCTTGATTCGCTTGACGCTGCTG	4.85 z-score	3.9 z-score	3.98 z-score	5.77 z-score	4.95 z-score
CCGATTAACATCAGAATTACCCATGATGTTAATCGGGTCTTGATTCGCTTGACGCTGCTG	3.09 z-score	3.82 z-score	2.12 z-score	1.97 z-score	3.58 z-score
CCGATTAACATCAAAAAGGGAAATGATGTTAATCGGGTCTTGATTCGCTTGACGCTGCTG	2.59 z-score	5.91 z-score	1.33 z-score	1.31 z-score	4.54 z-score
CCGATTAACATCAAACCCCCCCGTGATGTTAATCGGGTCTTGATTCGCTTGACGCTGCTG	6.76 z-score	3.82 z-score	5.57 z-score	7 z-score	4.9 z-score
CCGATTAACATCACGTATTTCCCTGATGTTAATCGGGTCTTGATTCGCTTGACGCTGCTG	3.32 z-score	4.03 z-score	3.79 z-score	4.26 z-score	3.99 z-score
CCGATTAACATCAGGGGGATGTATGATGTTAATCGGGTCTTGATTCGCTTGACGCTGCTG	4.97 z-score	4.88 z-score	4.13 z-score	4.17 z-score	4.11 z-score
CCGATTAACATCAGGAGTTTCCCTGATGTTAATCGGGTCTTGATTCGCTTGACGCTGCTG	4.6 z-score	6.51 z-score	3.2 z-score	4.94 z-score	8.06 z-score
CCGATTAACATCAGGGAGTCCCATGATGTTAATCGGGTCTTGATTCGCTTGACGCTGCTG	4.64 z-score	3.33 z-score	1.13 z-score	9.06 z-score	4.21 z-score
CCGATTAACATCACGTCCCCCCCTGATGTTAATCGGGTCTTGATTCGCTTGACGCTGCTG	6.32 z-score	4.27 z-score	5.34 z-score	4.38 z-score	4.49 z-score
CCGATTAACATCAGGGGAGTATATGATGTTAATCGGGTCTTGATTCGCTTGACGCTGCTG	4.78 z-score	3.81 z-score	4.7 z-score	2.18 z-score	3.95 z-score
CCGATTAACATCAGGGGGTGTTATGATGTTAATCGGGTCTTGATTCGCTTGACGCTGCTG	4.69 z-score	4.31 z-score	3.42 z-score	4.34 z-score	5.4 z-score
CCGATTAACATCAGGTTTTCCCATGATGTTAATCGGGTCTTGATTCGCTTGACGCTGCTG	3.58 z-score	3.91 z-score	4.33 z-score	5.47 z-score	4.82 z-score
CCGATTAACATCACCAAATTCCCTGATGTTAATCGGGTCTTGATTCGCTTGACGCTGCTG	4.1 z-score	4.67 z-score	3.82 z-score	4.02 z-score	4.03 z-score
CCGATTAACATCAGGGGGTATACTGATGTTAATCGGGTCTTGATTCGCTTGACGCTGCTG	5.81 z-score	3.11 z-score	4.82 z-score	6.38 z-score	4.14 z-score
CCGATTAACATCAAGCACCCCCTTGATGTTAATCGGGTCTTGATTCGCTTGACGCTGCTG	4.4 z-score	3.21 z-score	1.76 z-score	2.85 z-score	4.66 z-score
CCGATTAACATCAAGGGAATCCCTGATGTTAATCGGGTCTTGATTCGCTTGACGCTGCTG	6.73 z-score	6.1 z-score	2.83 z-score	9.2 z-score	6.63 z-score
CCGATTAACATCAAATAGGGAATTGATGTTAATCGGGTCTTGATTCGCTTGACGCTGCTG	2.29 z-score	5.11 z-score	1.54 z-score	1.32 z-score	3.5 z-score
